Inconclusive results are not listed. The source made the active and inactive calls. Calls come from the whole dose curve; as a rule, active = well fitted curve in the direction sought with a large enough effect; inconclusive = small, poorly fitted or top-dose-only effect, or another doubt; inactive = no such curve, though single readings can be large or run the other way.

Experimental findings from PubChem BioAssay AID540361 (National Center for Advancing Translational Sciences (NCATS), 2011) are described below.

The test addresses Lysosomal acid glucosylceramidase (Homo sapiens) (UniProt P04062). Put plainly: Activators of Human alpha-Glucosidase as a Potential Chaperone Treatment of Pompe Disease: Alpha-Galactosidase Counter Screen. The conditions noted are these: purified human alpha-galactosidase, 4-MU fluorogenic substrate. From the text: Alpha-glucosidase is responsible for hydrolysis of terminal, non-reducing 1,4-linked alpha-D-glucose residues with release of alpha-D-glucose. It is a lysosomal hydrolase that is required for the degradation of a small percentage (1-3%) of cellular glycogen in human. Deficiency of this enzyme results in glycogen-storage disease type II (GSDII), also referred to as Pompe disease, an autosomal recessive disorder. Structurally normal glycogen is accumulated in lysosomes and cytoplasm in affected patients, primarily in muscle tissues. Excessive glycogen storage within lysosomes may interrupt normal functioning of other organelles and leads to cellular injury. In turn, this leads to enlargement and dysfunction of the entire organ involved (eg, cardiomyopathy and muscle weakness). […]
This is a fluorogenic enzyme assay with 4-methylumbelliferyl-[…] as the substrate and human alpha-galactosidase as the enzyme preparation. […] 4-methyllumbelliferone, can be excited at 365 nm and emits at 440 nm which can be detected by a standard fluorescence plate reader. […] In the AC50 values were determined from concentration-response data modeled with the standard Hill equation. […] (5) Add 2 ul stop solution (1M NaOH and 1M Glycine mixture, pH 10) (6) Detect the assay plate in a ViewLux plate reader (PerkinElmer) with Ex=365 nm and Em=440nm. […]
On the technique in general: The purpose of a counterscreen is to sort out artefacts and off-target activity.

Take `CCCN1CNc2c(c(=O)[nH]c(=S)n2CCc2cccc(Cl)c2Cl)C1`: the Potency is 9.13 µM (active).
